Laboratory results published in PubChem BioAssay (NCI).
This is part of a sample that, as a whole, favours compounds with a hit. Of some 83,000 tested, about 20% had one in any assay.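 Results are percent growth after 48 hours of single-concentration exposure. 100 means growth as in untreated cells, lower positive values show inhibition; negative values down to -100 show cell death.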 A number with no mark means an inactive call. The source made the active and inactive calls. How the source made its calls: active means growth percent below 10; inactive means the rest.

test system: OVCAR-3 ovarian; experiment: NCI-60 one-dose screen, 48 h (100 = growth as untreated, 0 = no growth, -100 = all killed); details: 10 µM unless noted

SMILES	growth
Cc1ccc(C(=O)Nc2ccc(-n3ccnc3)c(C(F)(F)F)c2)cc1C#Cc1cnc2cccnn12	45.4%
N/C(=N\c1nc2ccccc2s1)NC(=O)Nc1ccccc1F	7.03% (active)
Cc1nc2sccn2c1-c1nnc(SCC(C)C)o1	104%
O=[N+]([O-])c1cccc(-c2nnc3c(/C=C/c4ccc(F)cc4)nc4ccccc4n23)c1	116%
C=CC(=O)N1CCN(c2ccc3nc4c(nc3c2C(F)(F)F)C(=O)c2ncccc2C4=O)CC1	-15.3% (active)
CN1CCN(CCS(=O)(=O)Nc2cc(-c3ccc4ncnc(Nc5ccc(F)c(Cl)c5)c4c3)cnc2Cl)CC1	-31.7% (active)
COc1ccc(N=Nc2c(N)nn3c(-c4ccc(F)cc4)ccnc23)cc1	79.6%
O=C(N/N=C/c1c[nH]c2ccccc12)Nc1ccc(F)c(Cl)c1	18.9%
N#CCc1nnc(NC(=O)c2ccc(-n3c(=O)[nH]c4ccccc4c3=O)cc2)s1	104%
CCOc1ccc(-c2cc(-c3cc(C(C)C)c(O)cc3C)nn2-c2ccc(S(N)(=O)=O)cc2)cc1	36.2%
CN1CCN(c2ccc3c4c(cccc24)C(=O)N(c2cccc(-c4nn(-c5ccccc5)cc4-c4nc5ccccc5s4)c2)C3=O)CC1	118%
O=C(Cn1c(-c2ccccc2)nc2ccccc21)N=Nc1c(O)[nH]c2ccc(Cl)cc12	1.02% (active)
CCc1ccc(SC2c3cc(OC)ccc3Oc3nc(N)c(C#N)c(N)c32)cc1 (stereo not drawn)	-48.3% (active)
